Hits are enriched below; roughly 1.9% of the tested compounds scored in any of these assays.
EP2 modulator – modulates human prostaglandin E2 receptor EP2 signaling; AID 940; 260,000 compounds, 0.83% hits; EP2-expressing cells, cAMP HTRF FRET, PGE2 co-stimulation; P43116; induction, % at 25 µM;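 active = compounds whose cAMP rise, as percent of the full-agonist control response, exceeds 60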;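 also: rat C6 glioma line stably carrying human EP2 under a CMV promoter; the protocol text gives 20 µM as final concentration; 100% = response of wells given 1 µM PGE2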
Target sequence (P43116 whole entry, looked up): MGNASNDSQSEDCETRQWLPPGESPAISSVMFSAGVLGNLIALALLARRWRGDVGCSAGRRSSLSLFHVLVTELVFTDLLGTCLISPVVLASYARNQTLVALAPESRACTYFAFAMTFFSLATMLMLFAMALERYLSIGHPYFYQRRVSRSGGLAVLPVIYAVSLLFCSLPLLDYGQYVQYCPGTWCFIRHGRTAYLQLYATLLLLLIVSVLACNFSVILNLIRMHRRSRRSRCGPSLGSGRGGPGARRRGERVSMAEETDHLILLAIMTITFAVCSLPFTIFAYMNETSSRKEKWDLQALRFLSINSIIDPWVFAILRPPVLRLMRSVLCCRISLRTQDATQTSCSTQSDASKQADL
Calpain2 inh – blocks pig calpain II enzyme activity; purified calpain II, fluorogenic peptide substrate, 30 min; inhibition, % at 16 µM; 220,000 compounds, 0.37% hits; AID 1236;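 active = inhibition above about 50%, limit read from the data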
Furin inhibitor – inhibitors of human furin; P09958; purified furin, fluorogenic substrate cleavage; inhibition, % at 20 µM or 30 µM; 220,000 compounds, 0.061% hits; AID 463115; in the data active = inhibition above about 25%
HMGR II inh – inhibitors of class II HMG-CoA reductase from Enterococcus faecalis | AID 1066 | inhibition, % at 10 µM | purified E. faecalis HMGR, NADPH absorbance 340 nm kinetic | 190,000 compounds, 0.41% hits;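 active = inhibition above a set limit, the median over all tested compounds plus 3 SD, cut at about 9.5% in these data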;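 also: enzyme runs in reverse so mevalonate oxidation gives rising NADPH absorbance; 0% = complete reaction with DMSO and 100% = background rate lacking mevalonate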
EP2 antag – blocks the human prostaglandin E2 receptor EP2; P43116; C6 glioma cells expressing human EP2, cAMP TR-FRET; cells stimulated with saturating PGE2; inhibition, % at 25 µM; 260,000 compounds, 0.52% hits; AID 1422;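 active = percent inhibition above 40 after rounding to a whole number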;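 also: rat C6 glioma host cells with rolipram phosphodiesterase inhibitor present; the protocol text gives 20 µM as final concentration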
Active calls of the source: *; ! = not active in a repeat.

How did Nc1ncnc2c1ncn2[C@@H]1O[C@H](CO)[C@H](O)C1O (stereo partly drawn) do in these assays?
EP2 modulator: 13; EP2 antag: 8

How did c1csc(-c2cnc3ccccc3n2)c1 do in these assays?
EP2 modulator: 3; Calpain2 inh: -430; Furin inhibitor: -31; HMGR II inh: -5; EP2 antag: 7

Results for CCn1c(=O)c(C(=O)NCc2ccccc2OC)c(O)c2ccccc21 ?
EP2 modulator: 62*; EP2 antag: 14

What do the screens show for `Cc1cccc(C)c1NC(=O)CN1C(=O)NC(C)(CCc2ccccc2)C1=O` (stereo not drawn)?
EP2 modulator: 29; Calpain2 inh: -25; Furin inhibitor: -20; HMGR II inh: 13*; EP2 antag: 3

Results for CC(C)(C)C(=O)N1CCc2cc(-c3csc(NC(=O)c4ccccc4F)n3)ccc21 ?
EP2 modulator: -47; EP2 antag: 25

What do the screens show for `Cc1ccc2nc(N3C(=O)C(O)=C(C(=O)c4ccco4)C3c3cccs3)sc2c1` (stereo not drawn)?
EP2 modulator: 31; Calpain2 inh: -43; Furin inhibitor: -15; HMGR II inh: -2; EP2 antag: 75*!

Results for O=C(NCC1CC1)c1ccc(Nc2nc3ccc(Br)cc3[nH]2)cc1 ?
EP2 modulator: -44; Calpain2 inh: -7; Furin inhibitor: -20; HMGR II inh: -1; EP2 antag: 74*

What do the screens show for `Cc1n[nH]c(C)c1Sc1ccccc1N=Cc1cc(Cl)cc([N+](=O)[O-])c1O`?
EP2 modulator: 21; Calpain2 inh: -11; Furin inhibitor: -21; HMGR II inh: 0; EP2 antag: 9

What do the screens show for `CCc1cccc(CC)c1NC(=O)CSc1nnc(-c2ccoc2C)n1C`?
EP2 modulator: -35; EP2 antag: 9

How did CCCCOCCCNC(=O)c1ccc(OC)cc1 do in these assays?
EP2 modulator: -6; Calpain2 inh: 5; Furin inhibitor: 1; HMGR II inh: -2; EP2 antag: 9

What do the screens show for `Cc1cc(-c2cc(N)c(=O)n(CC(=O)NCc3ccc4c(c3)OCO4)n2)c(C)o1`?
EP2 modulator: -82; EP2 antag: 6

How did Cn1nnnc1SC(C(=O)Nc1cccc(C(F)(F)F)c1)c1ccccc1 (stereo not drawn) do in these assays?
EP2 modulator: 0; Calpain2 inh: 54*; Furin inhibitor: -1; HMGR II inh: 2; EP2 antag: 1

How did Cc1cc2c(C)ccc(C)c2nc1SCC(=O)O do in these assays?
EP2 modulator: 79*; EP2 antag: 14

Results for Cc1ccc(Oc2ccc(C(=O)NCc3ccncc3)cc2)cc1 ?
EP2 modulator: -35; Calpain2 inh: 50*; Furin inhibitor: -18; HMGR II inh: -1; EP2 antag: 0

Results for O=C(Nc1ccc(Br)cc1)c1csc(-c2ccncc2)n1 ?
EP2 modulator: -20; Calpain2 inh: -8; Furin inhibitor: -19; HMGR II inh: 0; EP2 antag: 174*

How did CCN(Cc1cc(=O)n2ccsc2n1)Cc1nc2ccccc2c(=O)[nH]1 do in these assays?
EP2 modulator: 4; Calpain2 inh: -1; Furin inhibitor: -26; HMGR II inh: 11*; EP2 antag: 6

Results for CC1CCCCN1C(=O)CN1C(=O)N2CCN=C2c2ccccc21 (stereo not drawn) ?
EP2 modulator: -33; EP2 antag: -1

How did O=C(Nc1ccc(NC(=O)c2ccco2)cc1)c1cccc(Cl)c1 do in these assays?
EP2 modulator: -35; EP2 antag: 6

How did CCSc1nc2ccccc2c(=O)n1C1CCOC(C)(C)C1 (stereo not drawn) do in these assays?
EP2 modulator: 61*; Calpain2 inh: 7; Furin inhibitor: -9; HMGR II inh: -5; EP2 antag: 8

What do the screens show for `CCCOc1ccc(C2NC(=O)NC2=O)cc1` (stereo not drawn)?
EP2 modulator: 27; Calpain2 inh: 7; Furin inhibitor: 27*; HMGR II inh: -2; EP2 antag: 13

What do the screens show for `CCNC(=S)NN=C1c2ccccc2-c2ccccc21`?
EP2 modulator: 32; Calpain2 inh: 21; Furin inhibitor: -20; HMGR II inh: -7; EP2 antag: 3

What do the screens show for `CC(C)C1Cc2c(C#N)c(N)sc(=S)c2CO1` (stereo not drawn)?
EP2 modulator: -23; Calpain2 inh: 2; Furin inhibitor: -17; HMGR II inh: 2; EP2 antag: 59*

What do the screens show for `CCCCC(=O)Nc1nnc(C2=COCCO2)o1`?
EP2 modulator: 11; Calpain2 inh: -21; Furin inhibitor: -25; HMGR II inh: 18*; EP2 antag: 11

What do the screens show for `CCCCSc1cnn(-c2ccccc2)c(=O)c1SCCCC`?
EP2 modulator: 9; Calpain2 inh: 9; Furin inhibitor: -17; HMGR II inh: -3; EP2 antag: 17

What do the screens show for `Cc1ncc(-c2ccncc2)c(C2CCCN(C(=O)c3c(C)noc3C)C2)n1` (stereo not drawn)?
EP2 modulator: 12

What do the screens show for `CN1[C@@H]2CC[C@H]1CC(OC(c1ccccc1)c1ccccc1)C2` (stereo partly drawn)?
EP2 modulator: -15; EP2 antag: 57*

How did CCCC(c1nnnn1C(C)(C)C)N(Cc1cc2cc(C)ccc2[nH]c1=O)C1CCCCC1 (stereo not drawn) do in these assays?
EP2 modulator: 66*; EP2 antag: 9

What do the screens show for `COCCCn1c(SCc2nnc(-c3ccc(OC)c(OC)c3)o2)nnc1-c1ccncc1`?
EP2 modulator: 21; Calpain2 inh: -15; Furin inhibitor: -6; HMGR II inh: 9.9*; EP2 antag: 6

Results for O=c1oc2c(CN3CCOCC3)c(O)ccc2c2c1CCC2 ?
EP2 modulator: 13; Calpain2 inh: inactive; Furin inhibitor: -217; HMGR II inh: 1; EP2 antag: 4

How did CC(C)C(=O)Nc1nnc(-c2ccc(F)cc2)s1 do in these assays?
EP2 modulator: -40; EP2 antag: 5

Results for Cc1ccc(NCC(=O)N=Nc2c(O)[nH]c3ccc([N+](=O)[O-])cc23)cc1 ?
EP2 modulator: -13; Calpain2 inh: 7; Furin inhibitor: -2; EP2 antag: 18

What do the screens show for `CCOc1ccccc1-c1n[nH]c(=S)o1`?
EP2 modulator: 41; Calpain2 inh: -91; Furin inhibitor: -15; HMGR II inh: 1; EP2 antag: 40*

Results for O=C1c2ccccc2C(=O)N1CCCCCc1nc(-c2ccccc2)no1 ?
EP2 modulator: 1; Calpain2 inh: 64*; Furin inhibitor: -13; HMGR II inh: -1; EP2 antag: 6

How did O=C1C(Cl)=C(Sc2nnc3c4ccccc4c4ccccc4c3n2)C(=O)c2ccccc21 do in these assays?
EP2 modulator: -46; EP2 antag: 58*

How did Cc1ccc(NC(=O)N2CCCC2C(=O)NC(C)(C)C)cc1 (stereo not drawn) do in these assays?
EP2 modulator: 22; EP2 antag: 11
